SMILES strings stand for the structures. Out of some 2,200 compounds screened, about 1,300 (59%) were called active. No rule for the calls is given here. So high a share suggests a set chosen from earlier hits. The list is a sample of the results. Measured potencies and affinities stand elsewhere.

The test is described as follows: THP-1 cell cytotoxicity, dose response, cytotoxicity control for Salmonella PhoP regulon inhibitors, S. typhimurium screen hits (AID 2253). As to conditions: THP-1 viability, CellTiter-Glo luminescence, 72 h; series mostly up to 50 µM. Background: ATP-based viability assays read luminescence as a measure of living cells.
As to `CCn1cc(C(=O)O)c(=O)c2cc3c(cc21)OCO3`, the compound was classed as inactive. Then `CCCn1c(N)c(C(=O)COC(=O)c2c(C)noc2C)c(=O)n(C)c1=O`, with “inactive”; and `Cc1ccccc1-n1c(=O)c2ccccc2n2cnnc12`, with “inactive”; and `O=C(O)Cn1cc(C(=O)c2ccco2)c2ccccc21`, with “inactive”. Then `Cc1cc(C(=O)COC(=O)CNC(=O)c2ccco2)c(C)n1Cc1ccco1`, with “inactive”; and `COc1ccc(N2CCN(C(=O)C3CCCO3)CC2)cc1` (stereo unspecified), with “inactive”.

Consider `Cc1ccc(C)n1-c1cccc(N)c1`, for which the compound was called inactive. Then `N/C(=N\OC(=O)c1ccc(F)cc1)c1nonc1N`, with “inactive”; and `Cc1cc(C(=O)N/N=C/c2ccc[nH]2)no1`, with “inactive”. Then `CC(=O)N/N=C/c1ccc(OCCOc2ccc(Br)cc2)cc1`, with “inactive”; and `CCOC(=O)C1=C(C)N(CCO)C(=O)NC1c1cccc(O)c1` (stereo unspecified), with “inactive”; and `Cc1cc(C)n(-c2ccc(C(=O)OCC(=O)Nc3ccc([N+](=O)[O-])cc3)cc2)n1`, with “inactive”. To `Cc1ccc(/C=N/NC(=O)Cn2cnc3ccccc32)o1` belongs “inactive”; to `C=CCNC(=O)CC(=O)N/N=C/c1ccc(C(=O)OC)cc1`, “inactive”. On to `COc1ccc(OC)c(C(C(=O)NCc2ccco2)N(C(=O)Cn2nnc3ccccc32)C(C)C)c1` (stereo unspecified), for which the result was inactive. Turning to `O=C(C1CCN(C2CC(=O)N(Cc3ccccc3)C2=O)CC1)N1CCCCCC1` (stereo unspecified), the call was inactive. Take `Cc1ccc(S(=O)(=O)N2C(=O)CCC2C(=O)N2CCN(C)CC2)cc1` (stereo unspecified): the outcome was inactive.

Take `CCn1cc(C(=O)NCCCN(C)C)c(=O)c2cc(F)c(N3CCN(C)CC3)cc21`: the outcome was inactive.

Regarding `Cc1cccc(-n2nc3c(c2NC(=O)c2ccco2)CSC3)c1C`, the compound was called inactive. Regarding `CC(=O)Nc1ccc(-n2nnnc2SCC(=O)Nc2cccc(NC(=O)c3ccco3)c2)cc1`, the call was inactive.

Turning to `O=C(Nc1cccc(-c2cn3cccnc3n2)c1)c1ccco1`, the outcome was inactive. To `O=C(NC1CCCCC1)n1c(=O)oc2ccc(Cl)cc21` belongs “inactive”; to `Cc1ccc(C(=O)N2CC3(C(C)C)CN(C(=O)c4ccc(C)cc4)CC(C(C)C)(C2)C3=O)cc1`, “inactive”. To `Cc1ccc(C(=O)C(OC(=O)COc2ccccc2C)c2ccccc2)cc1` (stereo unspecified) belongs “inactive”; to `COC(=O)c1cc(C#N)c(Oc2ccc(F)cc2)nc1C`, “inactive”. Then `Nc1nc(Nc2ccc(Cl)cc2)n[nH]1`, with “inactive”; and `COC(=O)CSc1nc(SCc2ccccc2Cl)nc2c1CCCC2`, with “inactive”. Take `CCCCCNS(=O)(=O)c1cc(C)ccc1OC`: the result was inactive.

Turning to `CCCCn1nnnc1NCc1cc(OC)c(OC)cc1OC`, the outcome was inactive. Then `COc1ccc(C(C)C)cc1S(=O)(=O)Nc1ccc(Cl)cn1`, with “inactive”; and `C=CCNC(=O)C(=O)NN=C1CCN(C)CC1`, with “inactive”; and `COc1ccc(N2CCN(C(=O)Nc3ccc(S(=O)(=O)N(C)C)cc3)CC2)cc1`, with “inactive”.

For the compound `CCOCCCNC(=S)Nc1cc(C)cc(C)c1`, the compound was called inactive. Then `COCCSc1ccccc1C(=O)NCC1CCCO1` (stereo unspecified), with “inactive”; and `COc1cccc(-c2nc(-c3ccc(Br)o3)no2)c1`, with “inactive”; and `COCCNC(=S)N(Cc1cccnc1)Cc1ccc(OC)c(OC)c1`, with “inactive”. `CCOC(=O)C1=C(C)NC(=O)NC1c1ccsc1` (stereo unspecified): the call was inactive. Then `CC1=C(C(=O)Nc2cccnc2)C(c2ccccn2)n2nnnc2N1` (stereo unspecified), with “inactive”; and `CN1C(=O)CC(P(=O)(c2ccccc2)c2ccccc2)N(C)C1=O` (stereo unspecified), with “inactive”. Then `Cc1cn([C@H]2C[C@H](N=[N+]=[N-])[C@@H](CO)O2)c(=O)[nH]c1=O`, with “inactive”. Then `COc1nsnc1NS(=O)(=O)c1ccc(NC(=S)NC(=O)c2ccncc2)cc1`, with “inactive”; and `C#CC(C)(CC)NC(=O)c1cc(OC)c(OC)c(OC)c1` (stereo unspecified), with “inactive”.

For `CCn1nnc(-c2ccccc2NS(=O)(=O)c2ccc(S(=O)(=O)N3CCCCCC3)cc2)n1`, the outcome was inactive. Then `Cc1nc(CC(=O)c2ccc(O)cc2O)cs1`, with “inactive”. To `CC(=O)Nc1nc(-c2ccc(Cl)cc2)nc(C)c1C(C)=O` belongs “inactive”; to `OCCNc1ccc(Cl)cc1`, “inactive”; to `C#CCOc1c(Cl)cc(/C=N/O)cc1OC`, “inactive”. Regarding `CC(C(=O)NC1C=CS(=O)(=O)C1)N1C(=O)/C(=C/c2ccc(Cl)cc2)SC1=S` (stereo unspecified), the compound was called inactive. Turning to `COc1cc(C)c(Cc2cnc(N)nc2N)cc1OC`, the outcome was inactive. Then `CCn1cc(C(=O)O)c(=O)c2cc(Br)ccc21`, with “inactive”; and `COc1ccc(NC(=O)CSc2nccn2-c2ccccc2)cc1`, with “inactive”; and `Cc1ccc(OCc2nnc(SCC(=O)Nc3ccc4c(c3)OCO4)n2C)cc1`, with “inactive”. To `Cc1cc(C)c(C#N)c(SCC(O)CS(=O)(=O)Cc2ccccc2)n1` (stereo unspecified) belongs “inactive”; to `CCn1c(Cc2c(C)[nH]c3ccccc23)n[nH]c1=S`, “inactive”; to `O=C1CSc2ccccc2N1Cc1ccc(F)cc1`, “inactive”. Take `COc1cc(C2SCC(=O)N2c2nnc(C34CC5CC(CC(C5)C3)C4)s2)cc(OC)c1OC` (stereo unspecified): the compound was classed as inactive. Turning to `C/C(=C\c1ccco1)C1Nc2cccc3cccc(c23)N1`, the result was inactive. Take `CN1CCN(C(c2cccc(C(F)(F)F)c2)c2nnnn2C(C)(C)C)CC1` (stereo unspecified): the outcome was inactive. With `O=C(O)c1cc(O)c2c(c1)[C@@H]([C@H]1c3cc(C(=O)O)cc(O)c3C(=O)c3c(O[C@@H]4O[C@H](CO)[C@@H](O)[C@H](O)[C@H]4O)cccc31)c1cccc(OC3O[C@H](CO)[C@@H](O)[C@H](O)[C@H]3O)c1C2=O` (stereo partly specified), the call was inactive. Turning to `CN1CCN(c2c(F)cc3c(=O)c(C(=O)O)cn4c3c2OCN4C)CC1`, the compound was called inactive.

In the case of `COc1ccc(-n2c(=O)c3ccccc3n(CC(=O)Nc3cc(C)on3)c2=O)cc1OC`, the compound was called inactive.

With `CCn1cc(C(=O)O)c(=O)c2cc(F)c(N3CCN(C(=S)NC(=O)c4ccc(F)c(F)c4)CC3)cc21`, the compound was classed as inactive. To `COc1ccccc1CC1(C)NC(=O)N(CC(=O)N2CC(C)OC(C)C2)C1=O` (stereo unspecified) belongs “inactive”; to `CCn1nc(C(=O)O)c(=O)c2cc3c(cc21)OCO3`, “inactive”; to `Cc1snc(S(=O)(=O)/C(C#N)=N\Nc2ccccc2)c1C#N`, “inactive”. `COc1ccc(N2C(=O)[C@@H]3[C@H](C2=O)[C@H]2c4ccccc4C=CN2[C@@H]3C(=O)Nc2ccccc2)cc1`: the compound was classed as inactive.

On to `CCC(CC)C(=O)Nc1cccc(C(=O)N2CCCC2)c1`, for which the compound was classed as inactive. Turning to `O=C(c1ccccc1)N1CCSC1=S`, the compound was called inactive.

For the compound `Cc1cc(C(C)c2ccccc2)c(O)c(CN2CCOCC2)c1C` (stereo unspecified), the outcome was inactive. To `CC(CN1CCOCC1)C(=O)c1ccccc1` (stereo unspecified) belongs “inactive”; to `CC(C)NC(=O)/C(=N\O)c1ccccc1`, “inactive”.

Values taken from PubChem BioAssay AID2253 (Southern Research Specialized Biocontainment Screening …, 2010).
